CYP2C9 inh – blocks human cytochrome P450 2C9 | P11712 | CYP2C9 Supersomes, luciferin-H conversion, luminescence | inhibition, % at 5 µM | actives 20% (n = 96,000);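 active means blocking of liver enzyme CYP2C9 beyond about 50% at 5 µM, limit read from the data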
CYP2C19 inhib – blocks human cytochrome P450 2C19. actives 21% (n = 96,000). P33261. inhibition, % at 5 µM. CYP2C19 Supersomes, luciferin-H EGE luminescence, 30 min;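 active means CYP2C19 inhibition above a set limit at 5 µM in the primary screen, cut at about 50% in these data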;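 further: plate controls were negative control wells for no effect and 2.5 mM tranylcypromine positive control for full effect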
CYP2C9 activ – CYP2C9 (human) activation. P11712. recombinant CYP2C9, luciferin-H conversion, luminescence; hits give high values; factor 1 = untreated enzyme, 0 = blocked. activation factor at 5 µM. actives 1.4% (n = 96,000);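 active means activation factor of 2 or more for CYP2C9 at a 5 µM dose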;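 further: 0 = sulfaphenazole-blocked wells and 1 = vehicle-only wells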
CYP2C19 act – increases human CYP2C19 enzyme activity; P33261; recombinant CYP2C19, luciferin-H EGE luminescence; hits give high values; 0 = fully inhibited enzyme, 1 = untreated enzyme; activation factor at 5 µM; 96,000 tested, under 10 active; AID 1025;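 active means activation factor of at least 2 at 5 µM in the primary screen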;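 further: 0 = wells with 2.5 mM tranylcypromine and 1 = vehicle-only wells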
Cav32 inh – human Cav3.2 channel inhibition, primary screen. actives 4% (n = 100,000). B-score at 10 µM. Cav3.2-expressing cells, Fluo-4 calcium fluorescence FDSS; hits give low values;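 active means single-dose well whose peak fluorescence ratio is a statistical outlier from its plate by either plate-standardised score or position-corrected B-score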
An asterisk follows results filed as active; / = not tested or not shown. Rows were chosen to be rich in hits. Some 27% of all compounds tested hit in one or more screens of this group.

SMILES	CYP2C9 inh	CYP2C19 inhib	CYP2C9 activ	CYP2C19 act	Cav32 inh
O=C1c2ccccc2S(=O)(=O)c2cc(C(=O)N3CCN(c4ccc(Cl)cn4)CC3)ccc21	/	/	/	/	-0.93
O=C(CCS(=O)(=O)c1ccc(Br)s1)NCc1ccc2c(c1)OCO2	81*	35	0.2	0.6	1.1
COCCSc1ccccc1C(=O)NCc1ccc2c(c1)OCO2	24	48	0.8	0.5	0.94
COCCn1c(C)cc(C(=O)COC(=O)c2cc3c(s2)CCC3)c1C	-7	57*	1.1	0.4	-2.1
CCc1cccc(CC)c1N(COC)C(=O)Cn1c(CO)nc2ccccc21	51*	36	0.5	0.6	0.0031
COc1ccccc1CNc1ncnc2c1nnn2Cc1ccccc1	42	55*	0.6	0.5	-1.6
COc1ccccc1NC(=O)C1CCCN(S(=O)(=O)c2cccc3nsnc23)C1 (stereo not drawn)	71*	72*	0.3	0.3	-0.062
CCc1ccc(C2N(c3ccc(OC)cc3)C(=O)C3CCCN32)cc1 (stereo not drawn)	76*	33	0.2	0.7	0.063
O=C(C1CCC1)N(CCc1ccccc1)Cc1nc2ccccc2c(=O)[nH]1	85*	64*	0.1	0.4	-0.14
CCOC(=O)c1c(NC(=O)c2ccco2)sc2c1CCCC2	56*	14	0.4	0.9	-0.052
Cc1cccc(CN2[C@@H](CC(C)C)COCCS2(=O)=O)c1	/	/	/	/	-0.053
CC1CCCCN1S(=O)(=O)c1ccc(NC(=O)c2ccco2)cc1 (stereo not drawn)	72*	59*	0.3	0.4	-0.031
O=C(O)CCC(=O)N1CCN(c2nc(-c3ccccc3Cl)c3cc(Br)ccc3n2)CC1	-4	22	1	0.8	1.2
O=C(CCC(=O)OCc1ccc(C(=O)Oc2ccccc2)cc1)Nc1cccc2ccccc12	46	5	0.5	0.9	-0.078
CCCC(=O)Nc1c(C)nn(C(=O)CCC)c1C	-7	-5	1.1	1	1.3
COC(=O)c1nnn(CC(=O)Nc2cccc(Cl)c2)c1C(=O)OC	70*	79*	0.3	0.2	-0.22
O=C(COc1ccc(S(=O)(=O)NCc2ccccc2)cc1Cl)NCC1CCCO1 (stereo not drawn)	78*	-1	0.2	1	-0.4
Cc1ccc(SCCNS(=O)(=O)c2ccc3c(c2)OCCO3)cc1	/	/	/	/	-6.9*
Cn1c(N2CCN(c3ccccn3)CC2)nc2c1c(=O)n(Cc1ccc(Cl)cc1)c(=O)n2C	86*	92*	0.1	0.1	-3.3*
CCOC(=O)c1cc2sccc2n1CC(=O)Nc1ccc(OC)cc1OC	68*	99*	0.3	0	-2.6
O=C(Nc1ccon1)c1cc2c(s1)CCCCCC2	69*	55*	0.3	0.5	-1.2
O=C(C1CCCN1S(=O)(=O)c1cccc2cccnc12)N1CCc2ccccc21 (stereo not drawn)	62*	70*	0.4	0.3	0.3
Cn1c(=O)c2c3c(sc2n2c(SCc4ccc5c(c4)OCO5)nnc12)COC(C)(C)C3	19	-4	0.8	1	/
CC(C)Oc1cccc(-c2cc(C(=O)N3CCN(S(C)(=O)=O)CC3)c3ccccc3n2)c1	12	-5	0.9	1.1	-0.86
CCSc1nnc2c(n1)OC(c1ccc(C(=O)O)cc1)N(C(C)=O)c1ccccc1-2 (stereo not drawn)	-30	-8	1.3	1.1	0.57
SMILES	CYP2C9 inh	CYP2C19 inhib	CYP2C9 activ	CYP2C19 act	Cav32 inh
Cc1ccccc1OCCn1c(=O)sc2ccccc21	/	/	/	/	-2.1
CCC(C)N(C)C(=O)c1cc2ccccc2c(-c2ccccc2Cl)n1 (stereo not drawn)	/	/	/	/	-0.88
CC1CCCN(c2nc3c(c(=O)[nH]c(=O)n3C)n2CCCc2ccccc2)C1 (stereo not drawn)	62*	21	0.4	0.8	-5.6*
CCCn1c(=O)c2ccccc2n2c(SCC(=O)c3ccc(CC)cc3)nnc12	22	6	0.8	0.9	0.23
O=C(NC1CCCCC1)C(c1ccc2ncccc2c1)N(Cc1cccs1)C(=O)c1cccs1 (stereo not drawn)	59*	60*	0.4	0.4	-1.6
OCc1nc2ccccc2n1CC(O)Cn1ccc2ccccc21 (stereo not drawn)	84*	90*	0.2	0.1	-0.019
Cc1ccc(C(=O)c2ccc([N+](=O)[O-])cc2)cc1C	26	22	0.7	0.8	0.017
O=C(CN(Cc1ccc(F)cc1)C(=O)Cn1nnc2ccccc21)NCC1CCCO1 (stereo not drawn)	/	/	/	/	0.58
N#CCCn1c(C2CCCCC2)nc2ccccc21	-17	-18	1.2	1.2	1.5
Brc1ccc(-c2nnc3ccc(N4CCN(c5ccccc5)CC4)nn23)cc1	25	10	0.8	0.9	-1.8
CCc1ccc(-c2nc(CN3CCC(C(=O)N4CCN(c5ccccc5)CC4)CC3)c(C)o2)cc1	14	15	0.9	0.9	-4
Cc1nnc(SCC(=O)Nc2ccccc2N2CCOCC2)s1	/	/	/	/	1.6
O=C(Nc1ccc(O)c2c(=O)cc(-c3cccc(Cl)c3)oc12)c1ccccc1Cl	/	/	/	/	-1
CCc1cc2cccc(C)c2nc1SCC(=O)NNC(=O)c1ccco1	-48	-17	1.5	1.2	-0.31
COc1ccc(OCC(=O)Nc2cccc(C(C)=O)c2)cc1	51*	67*	0.5	0.3	/
Cc1ccc(C)c(N2C(=O)CN=C2Nc2ccccc2Cl)c1	44	45	0.6	0.6	2
O=C(c1ccccc1)N1CCCC(c2nc3c(nnn3Cc3ccccc3)c(=O)[nH]2)C1 (stereo not drawn)	78*	24	0.2	0.8	0.27
Cn1c(Cn2nnc3ccccc32)nnc1SCC(=O)N1c2ccccc2Sc2ccccc21	52*	33	0.5	0.7	-2.4
CC1(C)Cc2nc3sc4c(SCC(=O)NCc5ccccc5)ncnc4c3cc2CO1	73*	83*	0.3	0.2	-0.11
Clc1ccccc1C1=Nn2c(nnc2-c2ccncc2)SC1	72*	61*	0.3	0.4	/
O=C(CSc1nnc(Cc2cccs2)n1-c1ccccc1)Nc1ccc2c(c1)OCCO2	89*	85*	0.1	0.2	-4.8*
CCOC(=O)C1(C(F)(F)F)N=C(C(F)(F)F)Nc2ccccc21 (stereo not drawn)	66*	54*	0.3	0.5	0.073
Clc1ccc2[nH]cc(-c3nnnn3-c3ccc4ccccc4c3)c2c1	-16	-5	1.2	1.1	0.078
OCCNc1nc2ccc(Cl)cc2[nH]1	-19	-18	1.2	1.2	0.93
CC(=O)N(C)c1ccc(OCC(O)CN(Cc2ccco2)S(=O)(=O)c2ccc(C)cc2)cc1 (stereo not drawn)	80*	5	0.2	1	2.1
O=C(c1cccc(S(=O)(=O)N2CCCC2)c1)c1cccc(S(=O)(=O)N2CCCC2)c1	6	10	0.9	0.9	1.5
COc1ccc(Nc2nc3ccccc3nc2C)cc1	11	9	0.9	0.9	-3.8*

Screening data (PubChem)
